Assay results published in PubChem BioAssay (NCI).
The panel holds about 83,000 compounds, 20% with a hit somewhere; the sample as a whole holds those more often.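 Negative percent growth values reflect cell death: -40 means 40% of the cells present at the start died, and -100 means all died.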 Unmarked numbers belong to inactive results. Active and inactive are the calls of the source. How the source made its calls: active means growth percent below 10; inactive means the rest.

Assays:
Test in all cases: NCI-60 one-dose screen, 48 h (100 = growth as untreated, 0 = no growth, -100 = all killed)
Settings in all cases: 10 µM unless noted
NCI-H23 lung = test system: NCI-H23 lung
NCI-H226 lung = test system: NCI-H226 lung
NCI-H322M lung = test system: NCI-H322M lung
HOP-62 NSCLC = test system: HOP-62 NSCLC
NCI-H460 lung = test system: NCI-H460 lung
HOP-92 NSCLC = test system: HOP-92 NSCLC
NCI-H522 lung = test system: NCI-H522 lung
A549/ATCC NSCLC = test system: A549/ATCC NSCLC
786-0 renal = test system: 786-0 renal
COLO 205 colon = test system: COLO 205 colon
DU-145 prostate = test system: DU-145 prostate
K-562 leukemia = test system: K-562 leukemia
MALME-3M melanoma = test system: MALME-3M melanoma
MDA-MB-231 breast = test system: MDA-MB-231 breast
RXF 393 renal = test system: RXF 393 renal
SF-268 CNS = test system: SF-268 CNS
SF-295 CNS = test system: SF-295 CNS
SF-539 CNS = test system: SF-539 CNS
UACC-257 melanoma = test system: UACC-257 melanoma
M14 melanoma = test system: M14 melanoma

Compound	growth (NCI-H23 lung)	growth (NCI-H226 lung)	growth (NCI-H322M lung)	growth (HOP-62 NSCLC)	growth (NCI-H460 lung)	growth (HOP-92 NSCLC)	growth (NCI-H522 lung)	growth (A549/ATCC NSCLC)	growth (786-0 renal)	growth (COLO 205 colon)	growth (DU-145 prostate)	growth (K-562 leukemia)	growth (MALME-3M melanoma)	growth (MDA-MB-231 breast)	growth (RXF 393 renal)	growth (SF-268 CNS)	growth (SF-295 CNS) [%]	growth (SF-539 CNS)	growth (UACC-257 melanoma)	growth (M14 melanoma)
C=C1C(=O)O[C@H]2[C@H]1CC/C(COC(=O)c1cc3cc(OC)ccc3[nH]1)=C\CC[C@@]1(C)O[C@@H]21	-72.6% (active)	-68.3% (active)	-50.8% (active)	-68.9% (active)	-37% (active)	-62.7% (active)	-91.4% (active)	-73.9% (active)	-87.6% (active)	-71.3% (active)	-94.4% (active)	0.302% (active)	-85.3% (active)	-71.6% (active)	-95.1% (active)	-82.8% (active)	47.5	-93.4% (active)	-89.6% (active)	-52.9% (active)
N#CCCN=Nc1c(O)[nH]c2ccc([N+](=O)[O-])cc12	94.9%	96%	98%	99.4%	102%	102%	78.8%	114%	104%	109%	111%	105%	110%	90%	106%	94.9%	105	94.9%	119%	101%
O=C1/C(=C/N2N=C(c3ccc4ccccc4c3)CC2c2ccccc2O)SC(=S)N1c1cccnc1 (stereo not given)	43.3%	31.7%	46%	25.2%	15.3%	77%	21.1%	18.8%	14%	27.3%	24.8%	10.9%	79.5%	53%	-8.6% (active)	31.9%	10.5	-26.2% (active)	69.1%	7.17% (active)
N#Cc1c(-c2ccc(Cl)cc2)nc(N=Nc2c(O)[nH]c3ccc(Cl)cc23)nc1N1CCOCC1	84.8%	85.6%	96.5%	96.3%	98.4%	89.5%	93.6%	102%	103%	105%	103%	116%	88.8%	82.9%	95.7%	95.8%	102	97.8%	107%	93.6%
COc1ccc(C(=O)c2sc3nc(C)cc(C)c3c2N)cc1OC	74.3%	89.8%	87.9%	53.4%	67.6%	89.7%	-13.1% (active)	60%	99.5%	102%	90.7%	92.6%	83.3%	56.3%	93.9%	60.1%	89.8	92.2%	95.1%	105%
COc1ccc(/C=C(\C#N)C(=O)Nc2cccc(Nc3nc(SC)nc(-c4cccc([N+](=O)[O-])c4)c3C#N)c2)cc1OC	88.5%	91.8%	100%	91.3%	100%	111%	97.2%	103%	106%	112%	107%	77.9%	97%	68.9%	110%	103%	97.2	93.4%	103%	91.5%
COc1ccc(CCNc2nc(SC)nc(-c3cccc([N+](=O)[O-])c3)c2C#N)cc1OC	92.7%	49.2%	88.2%	67.6%	88.5%	75.8%	66.7%	82.2%	93.2%	113%	91.7%	92.1%	77.8%	83.1%	90.1%	63.6%	88.5	74.6%	89.7%	93.1%
